Our source for the binding signal values is publication PMC5869772, “Quantitative profiling of BATF family proteins/JUNB/IRF hetero-trimers using Spec-seq”.

The experiment has as its target T1, BATF3;JUNB (human;human, UniProt Q9NR55;P17275 1-127;148-347, |).
T1 sequence 1: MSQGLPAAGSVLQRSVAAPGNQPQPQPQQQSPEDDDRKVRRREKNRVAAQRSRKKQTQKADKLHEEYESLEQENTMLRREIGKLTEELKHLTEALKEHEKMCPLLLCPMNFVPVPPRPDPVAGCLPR
T1 sequence 2: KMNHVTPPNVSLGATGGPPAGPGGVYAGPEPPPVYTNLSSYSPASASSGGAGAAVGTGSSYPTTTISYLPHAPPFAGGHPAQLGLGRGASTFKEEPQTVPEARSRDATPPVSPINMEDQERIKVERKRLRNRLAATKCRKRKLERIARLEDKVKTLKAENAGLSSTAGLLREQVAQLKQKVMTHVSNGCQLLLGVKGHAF
Briefly: Spec-seq (EMSA and sequencing of bound and unbound bands); 100 nM BATFx-JUNB, 1 uM dsDNA library, 50 mM K acetate, 20 mM Tris-acetate, 10 mM Mg acetate, 100 ug/ml BSA, pH 7.9, 10% glycerol, 30 min on ice; native 9% PAGE at 4 C; low values mean tight binding. The conditions noted are these: protein: recombinant;recombinant; tags: N-terminal mCherry-TEV, cleaved off;C-terminal 6His; copies: 1;1; dsDNA, one strand shown. The method in brief: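 The protein, at 100 nM, was incubated with 1 μM double-stranded degenerate DNA library for 30 min on ice in NEB Cutsmart buffer with 10% glycerol, then resolved by native 9% PAGE at 4 °C. Excised bound and unbound bands were PCR-barcoded and Illumina-sequenced, and each sequence's relative binding energy in kT is −ln of its bound/unbound read-count ratio.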
A general note: In EMSA bound probe runs differently from free probe, usually more slowly.
With “GATAGTCTCATTTTCACCCCGTGAAATTACGTCATTGTTCCATTACAGTATCTGT”, the binding signal was -1.82 kT. With “GATAGTCTCATTTTCACCCCGTGAAATAACGTCATTGTTCCATTACAGTATCTGT”, the binding signal was -1.09 kT.

For “GATAGTCTCATTTTCACCCCGTGAAATGACTCTCTTGTTCCATTACAGTATCTGT”, the binding signal was determined as 0.694 kT. Next, “GATAGTCTCATTTTCACCCCGTGAAATGACTCGATTGTTCCATTACAGTATCTGT”: 0.109 kT. Turning to “GATAGTCTCATTTTCACCCCGTGAAATGTCGTCATTGTTCCATTACAGTATCTGT”, the binding signal is -0.976 kT. Consider “GATAGTCTCATTTTCACCCCGTGAAAATGGGTCATTGTTCCATTACAGTATCTGT”, for which the binding signal came to 0.203 kT. Next, “GATAGTCTCATTTTCACCCCGTGAAATGAGTCGCTTGTTCCATTACAGTATCTGT”: 0.711 kT; “GATAGTCTCATTTTCACCCCGTGAAATGAGTCGATTGTTCCATTACAGTATCTGT”: 0.391 kT. For the sequence “GATAGTCTCATTTTCACCCCGTGAAATGACTTATTTGTTCCATTACAGTATCTGT”, the binding signal worked out at 0.185 kT. Next, “GATAGTCTCATTTTCACCCCGTGAAATGAGACAATTGTTCCATTACAGTATCTGT”: 0.853 kT. “GATAGTCTCATTTTCACCCCGTGAAATGACGTCGTTGTTCCATTACAGTATCTGT”: the binding signal was -0.759 kT. As for “GATAGTCTCATTTTCACCCCGTGAAATGACGTCTTTGTTCCATTACAGTATCTGT”, the figure is -0.318 kT.

As for “GATAGTCTCATTTTCACCCCGTGAAATTGTGTCATTGTTCCATTACAGTATCTGT”, the binding signal is -0.677 kT. With “GATAGTCTCATTTTCACCCCGTGAAACGAGTCATTTGTTCCATTACAGTATCTGT”, the binding signal is -0.111 kT. In the case of “GATAGTCTCATTTTCACCCCGTGAAATGAGGCACTTGTTCCATTACAGTATCTGT”, the binding signal is 1.29 kT. Turning to “GATAGTCTCATTTTCACCCCGTGAAATGAGTCACTTGTTCCATTACAGTATCTGT”, the binding signal is -1.03 kT. Regarding “GATAGTCTCATTTTCACCCCGTGAAACCGAGTCATTGTTCCATTACAGTATCTGT”, the binding signal was -0.192 kT. For “GATAGTCTCATTTTCACCCCGTGAAATGAGTGAGTTGTTCCATTACAGTATCTGT”, the binding signal stood at 0.377 kT.

In the case of “GATAGTCTCATTTTCACCCCGTGAAATGACGCAATTGTTCCATTACAGTATCTGT”, the binding signal is -1.27 kT. As to “GATAGTCTCATTTTCACCCCGTGAAATGAGTCAATTGTTCCATTACAGTATCTGT”, the binding signal was -0.486 kT. Regarding “GATAGTCTCATTTTCACCCCGTGAAATGAGTCGTTTGTTCCATTACAGTATCTGT”, the binding signal turned out to be 0.536 kT. For the sequence “GATAGTCTCATTTTCACCCCGTGAAATGAGCCAGTTGTTCCATTACAGTATCTGT”, the binding signal was determined as 1.1 kT. Consider “GATAGTCTCATTTTCACCCCGTGAAATAGAGTCATTGTTCCATTACAGTATCTGT”, for which the binding signal was -0.29 kT.

As for “GATAGTCTCATTTTCACCCCGTGAAATGACTTAATTGTTCCATTACAGTATCTGT”, the binding signal is -0.344 kT.

“GATAGTCTCATTTTCACCCCGTGAAATGAGCCATTTGTTCCATTACAGTATCTGT”: the binding signal came out at 0.914 kT.

Consider “GATAGTCTCATTTTCACCCCGTGAAAAGGAGTCATTGTTCCATTACAGTATCTGT”, for which the binding signal is 0.185 kT. Consider “GATAGTCTCATTTTCACCCCGTGAAATGCGTCATTTGTTCCATTACAGTATCTGT”, for which the binding signal was -1.03 kT. Regarding “GATAGTCTCATTTTCACCCCGTGAAATGAGTCCGTTGTTCCATTACAGTATCTGT”, the binding signal is 1.04 kT. Next, “GATAGTCTCATTTTCACCCCGTGAAATGACTAAATTGTTCCATTACAGTATCTGT”: 0.0877 kT; “GATAGTCTCATTTTCACCCCGTGAAATGACTCTATTGTTCCATTACAGTATCTGT”: 0.236 kT; “GATAGTCTCATTTTCACCCCGTGAAATGACTTAGTTGTTCCATTACAGTATCTGT”: 0.28 kT. As for “GATAGTCTCATTTTCACCCCGTGAAAATTAGTCATTGTTCCATTACAGTATCTGT”, the figure is -1.24 kT. Consider “GATAGTCTCATTTTCACCCCGTGAAATGACTCGTTTGTTCCATTACAGTATCTGT”, for which the binding signal was 0.243 kT.
